From PubChem BioAssay AID1159580 (chemical genetic matrix, 2015)
The whole screen tested about 5,500 compounds, of which about 2,000 (36%) were called active. Another 18% or so got no clear call; they are omitted. Cut-off read from the data, not from the text of the source: active = normalized growth mostly below about 0.91 (no sharp cut-off); inconclusive = no clear call, values can overlap the other calls; inactive = mostly above about 0.92. The list shows a part of the results.

Assay: chemical genetic growth profiling, strain panel (AID 1159580);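 note: tested at 20 µM; growth read once vehicle control cultures reached saturation at 30 °C; 1 = growth at the plate median or of vehicle wells; lower values mean less growth of the strain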
Settings: S. cerevisiae deletion strains, growth OD

Measured: normalized growth

CCN(CC)C(C)C(=O)N1c2ccccc2Sc2ccccc21 (stereo not given)
inactive: locus YAL013W, strain DEP1, hits give low values 1 | locus YAL040C, strain CLN3, hits give low values 1.02 | locus YCL061C, strain MRC1 (second series), hits give low values 1.01 | locus YDR363W, strain ESC2, hits give low values 1 | locus YER002W, strain NOP16, hits give low values 1.02 | locus YGR229C, strain SMI1, hits give low values 1.04 | locus YJR075W, strain HOC1, hits give low values 1.07 | locus YMR263W, strain SAP30, hits give low values 1.01 | locus YMR307W, strain GAS1, hits give low values 0.999 | locus YNL128W, strain TEP1, hits give low values 0.997 | locus YNL175C, strain NOP13, hits give low values 1.04 | locus YNL197C, strain WHI3, hits give low values 1.03 | locus YNL224C, strain SQS1, hits give low values 1.02 | locus YOR083W, strain WHI5 (second series), hits give low values 1.02 | locus YPL241C, strain CIN2, hits give low values 1.01
